Measured values taken from ChEMBL document CHEMBL2218924, “A broad activity screen in support of a chemogenomic map for kinase signalling research and drug discovery” (Biochem J, 2013).

How the values were obtained:
[1] = target: Mitogen-activated protein kinase 3 (Homo sapiens) (UniProt P27361); details: at 1 µM
[2] = target: Mitogen-activated protein kinase 3 (Homo sapiens) (UniProt P27361); details: at 10 µM
[3] = target: Mitogen-activated protein kinase 1 (Homo sapiens) (UniProt P28482); details: at 1 µM
Sequence of Mitogen-activated protein kinase 1 (Homo sapiens) (P28482 whole entry): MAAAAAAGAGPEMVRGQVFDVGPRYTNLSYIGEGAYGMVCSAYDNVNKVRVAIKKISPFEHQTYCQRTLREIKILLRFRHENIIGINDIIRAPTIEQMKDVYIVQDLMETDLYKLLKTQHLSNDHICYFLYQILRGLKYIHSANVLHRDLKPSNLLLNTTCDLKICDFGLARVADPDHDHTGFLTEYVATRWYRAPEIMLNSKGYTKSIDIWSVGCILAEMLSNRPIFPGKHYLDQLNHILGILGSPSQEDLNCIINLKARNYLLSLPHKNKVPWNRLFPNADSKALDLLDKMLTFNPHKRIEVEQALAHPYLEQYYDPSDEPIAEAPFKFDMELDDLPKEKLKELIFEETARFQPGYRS

[4] = target: Mitogen-activated protein kinase 1 (Homo sapiens) (UniProt P28482); details: at 10 µM
[5] = target: MAP kinase-activated protein kinase 2 (Homo sapiens) (UniProt P49137); details: at 1 µM
Sequence of MAP kinase-activated protein kinase 2 (Homo sapiens) (P49137 whole entry, looked up): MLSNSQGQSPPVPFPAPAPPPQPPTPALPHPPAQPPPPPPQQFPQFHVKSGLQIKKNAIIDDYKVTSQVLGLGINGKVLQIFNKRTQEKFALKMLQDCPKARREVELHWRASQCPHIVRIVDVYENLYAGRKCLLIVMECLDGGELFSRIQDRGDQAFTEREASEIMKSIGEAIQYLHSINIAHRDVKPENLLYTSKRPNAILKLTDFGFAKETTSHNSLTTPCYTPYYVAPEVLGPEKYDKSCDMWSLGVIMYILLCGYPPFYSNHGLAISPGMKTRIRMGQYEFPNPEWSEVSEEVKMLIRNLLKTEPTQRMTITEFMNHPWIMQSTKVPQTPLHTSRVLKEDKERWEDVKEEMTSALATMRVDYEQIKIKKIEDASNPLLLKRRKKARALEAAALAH

[6] = target: MAP kinase-activated protein kinase 2 (Homo sapiens) (UniProt P49137); details: at 10 µM
[7] = target: MAP kinase-activated protein kinase 3 (Homo sapiens) (UniProt Q16644); details: at 1 µM
Sequence of MAP kinase-activated protein kinase 3 (Homo sapiens) (Q16644 whole entry, looked up): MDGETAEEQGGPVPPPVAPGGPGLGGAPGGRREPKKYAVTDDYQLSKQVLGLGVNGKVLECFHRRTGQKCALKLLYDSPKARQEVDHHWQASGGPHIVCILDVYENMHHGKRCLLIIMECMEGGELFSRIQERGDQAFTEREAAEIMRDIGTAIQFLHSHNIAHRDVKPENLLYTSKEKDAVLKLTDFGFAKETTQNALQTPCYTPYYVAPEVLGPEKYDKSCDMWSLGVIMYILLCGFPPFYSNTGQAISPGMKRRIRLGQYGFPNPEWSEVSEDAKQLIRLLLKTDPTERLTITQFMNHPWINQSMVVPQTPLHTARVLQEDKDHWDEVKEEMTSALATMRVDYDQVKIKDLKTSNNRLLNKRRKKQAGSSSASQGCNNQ

[8] = target: MAP kinase-activated protein kinase 3 (Homo sapiens) (UniProt Q16644); details: at 10 µM
[9] = target: Serine/threonine-protein kinase MARK1 (Homo sapiens) (UniProt Q9P0L2); details: at 1 µM
Sequence of Serine/threonine-protein kinase MARK1 (Homo sapiens) (Q9P0L2 whole entry, looked up): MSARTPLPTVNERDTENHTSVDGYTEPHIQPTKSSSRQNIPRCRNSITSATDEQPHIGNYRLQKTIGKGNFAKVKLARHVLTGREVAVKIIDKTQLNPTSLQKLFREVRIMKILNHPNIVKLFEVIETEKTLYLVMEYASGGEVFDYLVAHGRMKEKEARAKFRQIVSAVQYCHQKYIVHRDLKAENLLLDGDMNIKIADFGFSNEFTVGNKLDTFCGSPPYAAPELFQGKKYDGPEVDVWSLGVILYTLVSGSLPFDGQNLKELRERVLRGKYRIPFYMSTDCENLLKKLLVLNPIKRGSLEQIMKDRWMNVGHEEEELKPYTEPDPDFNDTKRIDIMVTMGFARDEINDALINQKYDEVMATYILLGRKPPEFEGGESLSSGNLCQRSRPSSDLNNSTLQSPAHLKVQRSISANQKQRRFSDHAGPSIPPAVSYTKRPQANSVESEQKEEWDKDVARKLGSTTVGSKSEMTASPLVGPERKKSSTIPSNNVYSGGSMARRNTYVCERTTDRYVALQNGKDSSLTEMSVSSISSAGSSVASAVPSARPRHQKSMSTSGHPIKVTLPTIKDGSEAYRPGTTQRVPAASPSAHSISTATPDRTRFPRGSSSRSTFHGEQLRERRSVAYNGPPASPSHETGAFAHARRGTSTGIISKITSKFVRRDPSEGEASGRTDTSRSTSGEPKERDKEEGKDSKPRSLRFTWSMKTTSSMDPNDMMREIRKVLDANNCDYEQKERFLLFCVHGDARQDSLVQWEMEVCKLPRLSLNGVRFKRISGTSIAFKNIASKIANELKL

[10] = target: Serine/threonine-protein kinase MARK1 (Homo sapiens) (UniProt Q9P0L2); details: at 10 µM
[11] = target: Maternal embryonic leucine zipper kinase (Homo sapiens) (UniProt Q14680); details: at 1 µM
Sequence of Maternal embryonic leucine zipper kinase (Homo sapiens) (Q14680 whole entry, looked up): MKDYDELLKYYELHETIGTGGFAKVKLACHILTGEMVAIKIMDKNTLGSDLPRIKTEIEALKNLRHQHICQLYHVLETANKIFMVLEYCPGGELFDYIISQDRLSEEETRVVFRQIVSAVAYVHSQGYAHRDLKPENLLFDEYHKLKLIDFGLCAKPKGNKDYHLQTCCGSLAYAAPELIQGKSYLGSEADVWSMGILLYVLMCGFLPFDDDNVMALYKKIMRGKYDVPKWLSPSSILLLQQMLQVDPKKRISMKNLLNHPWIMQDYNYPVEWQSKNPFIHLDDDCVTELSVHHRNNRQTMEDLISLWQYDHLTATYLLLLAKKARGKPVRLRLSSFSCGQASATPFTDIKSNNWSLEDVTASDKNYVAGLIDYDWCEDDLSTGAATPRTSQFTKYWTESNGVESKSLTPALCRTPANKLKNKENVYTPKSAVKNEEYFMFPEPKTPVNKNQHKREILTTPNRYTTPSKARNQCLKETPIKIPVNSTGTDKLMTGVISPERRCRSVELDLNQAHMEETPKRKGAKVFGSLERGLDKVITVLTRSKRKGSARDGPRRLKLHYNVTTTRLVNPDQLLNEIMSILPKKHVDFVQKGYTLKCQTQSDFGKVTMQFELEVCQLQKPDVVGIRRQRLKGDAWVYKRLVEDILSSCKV

[12] = target: Maternal embryonic leucine zipper kinase (Homo sapiens) (UniProt Q14680); details: at 10 µM
[13] = target: T1, Dual specificity mitogen-activated protein kinase kinase 6 (Homo sapiens) (UniProt P52564); details: at 1 µM
T1 sequence (whole entry): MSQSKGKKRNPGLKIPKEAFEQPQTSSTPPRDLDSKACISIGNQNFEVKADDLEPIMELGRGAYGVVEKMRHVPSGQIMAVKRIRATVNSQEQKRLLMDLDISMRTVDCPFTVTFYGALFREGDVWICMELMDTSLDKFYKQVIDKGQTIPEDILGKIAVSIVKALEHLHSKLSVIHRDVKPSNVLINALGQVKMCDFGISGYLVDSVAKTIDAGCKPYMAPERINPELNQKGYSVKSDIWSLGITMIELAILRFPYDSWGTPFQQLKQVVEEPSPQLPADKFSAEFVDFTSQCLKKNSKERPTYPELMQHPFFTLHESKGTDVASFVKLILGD

[14] = target: T1, Dual specificity mitogen-activated protein kinase kinase 6 (Homo sapiens); details: at 10 µM
[15] = target: T2, Dual specificity mitogen-activated protein kinase kinase 7 (Homo sapiens) (UniProt O14733); details: at 1 µM
T2 sequence (whole entry): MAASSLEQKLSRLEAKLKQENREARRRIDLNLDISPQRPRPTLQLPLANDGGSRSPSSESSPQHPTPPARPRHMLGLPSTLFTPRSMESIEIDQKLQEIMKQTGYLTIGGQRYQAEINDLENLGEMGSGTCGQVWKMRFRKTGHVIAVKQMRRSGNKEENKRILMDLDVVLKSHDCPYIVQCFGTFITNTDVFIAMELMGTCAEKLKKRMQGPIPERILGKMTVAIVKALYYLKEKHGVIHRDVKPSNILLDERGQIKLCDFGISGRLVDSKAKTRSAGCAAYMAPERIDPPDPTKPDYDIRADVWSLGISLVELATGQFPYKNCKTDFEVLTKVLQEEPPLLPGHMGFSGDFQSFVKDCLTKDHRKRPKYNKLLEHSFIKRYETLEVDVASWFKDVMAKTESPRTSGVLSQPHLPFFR

[16] = target: Dual specificity mitogen-activated protein kinase kinase 1 (Homo sapiens) (UniProt Q02750); details: at 1 µM
Sequence of Dual specificity mitogen-activated protein kinase kinase 1 (Homo sapiens) (Q02750 whole entry): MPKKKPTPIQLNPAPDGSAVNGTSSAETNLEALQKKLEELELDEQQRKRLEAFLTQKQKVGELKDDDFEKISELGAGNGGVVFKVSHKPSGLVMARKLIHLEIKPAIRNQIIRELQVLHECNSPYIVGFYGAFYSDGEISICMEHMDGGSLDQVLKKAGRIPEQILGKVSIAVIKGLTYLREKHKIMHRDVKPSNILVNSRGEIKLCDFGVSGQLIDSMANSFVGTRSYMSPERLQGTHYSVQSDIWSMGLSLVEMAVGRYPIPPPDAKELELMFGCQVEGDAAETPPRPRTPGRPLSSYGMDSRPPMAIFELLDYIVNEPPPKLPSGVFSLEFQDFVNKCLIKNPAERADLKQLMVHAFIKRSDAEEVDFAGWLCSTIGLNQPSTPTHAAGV

[17] = target: Dual specificity mitogen-activated protein kinase kinase 1 (Homo sapiens) (UniProt Q02750); details: at 10 µM
[18] = target: Misshapen-like kinase 1 (Homo sapiens) (UniProt Q8N4C8); details: at 1 µM
Sequence of Misshapen-like kinase 1 (Homo sapiens) (Q8N4C8 whole entry, looked up): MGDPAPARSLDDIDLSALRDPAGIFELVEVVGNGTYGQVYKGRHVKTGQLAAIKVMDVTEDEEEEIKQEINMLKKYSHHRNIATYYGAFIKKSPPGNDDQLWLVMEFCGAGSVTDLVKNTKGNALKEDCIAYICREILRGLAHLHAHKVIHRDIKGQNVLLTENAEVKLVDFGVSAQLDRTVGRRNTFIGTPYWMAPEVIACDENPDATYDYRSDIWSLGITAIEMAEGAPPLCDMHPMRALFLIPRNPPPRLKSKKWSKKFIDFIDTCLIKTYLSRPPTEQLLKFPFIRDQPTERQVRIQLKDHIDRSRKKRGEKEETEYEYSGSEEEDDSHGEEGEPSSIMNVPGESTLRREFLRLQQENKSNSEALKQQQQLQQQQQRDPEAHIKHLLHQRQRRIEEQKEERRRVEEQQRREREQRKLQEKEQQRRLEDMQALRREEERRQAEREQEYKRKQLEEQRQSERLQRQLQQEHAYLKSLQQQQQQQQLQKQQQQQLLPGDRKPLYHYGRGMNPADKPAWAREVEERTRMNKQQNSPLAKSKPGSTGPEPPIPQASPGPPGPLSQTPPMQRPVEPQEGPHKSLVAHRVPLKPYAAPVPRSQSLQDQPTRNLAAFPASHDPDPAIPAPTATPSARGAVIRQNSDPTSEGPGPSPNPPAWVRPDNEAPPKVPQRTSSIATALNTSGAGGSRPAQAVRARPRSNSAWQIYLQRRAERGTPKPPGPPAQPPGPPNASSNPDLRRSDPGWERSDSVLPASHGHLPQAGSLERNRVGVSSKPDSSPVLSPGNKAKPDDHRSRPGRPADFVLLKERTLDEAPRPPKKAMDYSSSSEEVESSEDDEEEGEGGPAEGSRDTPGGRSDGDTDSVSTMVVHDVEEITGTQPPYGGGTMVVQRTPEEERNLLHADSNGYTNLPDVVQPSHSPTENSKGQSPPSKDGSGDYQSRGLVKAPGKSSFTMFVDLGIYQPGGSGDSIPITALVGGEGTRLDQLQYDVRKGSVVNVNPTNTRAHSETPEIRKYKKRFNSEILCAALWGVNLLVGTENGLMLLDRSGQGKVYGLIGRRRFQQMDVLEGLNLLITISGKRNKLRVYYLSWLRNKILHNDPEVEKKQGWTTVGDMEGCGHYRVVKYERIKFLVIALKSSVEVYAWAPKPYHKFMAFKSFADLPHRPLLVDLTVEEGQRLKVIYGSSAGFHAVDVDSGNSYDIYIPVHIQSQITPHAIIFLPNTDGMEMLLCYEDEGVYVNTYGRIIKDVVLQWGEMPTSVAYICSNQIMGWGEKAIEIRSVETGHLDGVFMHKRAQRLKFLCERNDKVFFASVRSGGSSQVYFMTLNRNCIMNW

[19] = target: Misshapen-like kinase 1 (Homo sapiens) (UniProt Q8N4C8); details: at 10 µM
[20] = target: T2, Dual specificity mitogen-activated protein kinase kinase 7 (Homo sapiens); details: at 10 µM

Sequence of Mitogen-activated protein kinase 3 (Homo sapiens) (P27361 whole entry): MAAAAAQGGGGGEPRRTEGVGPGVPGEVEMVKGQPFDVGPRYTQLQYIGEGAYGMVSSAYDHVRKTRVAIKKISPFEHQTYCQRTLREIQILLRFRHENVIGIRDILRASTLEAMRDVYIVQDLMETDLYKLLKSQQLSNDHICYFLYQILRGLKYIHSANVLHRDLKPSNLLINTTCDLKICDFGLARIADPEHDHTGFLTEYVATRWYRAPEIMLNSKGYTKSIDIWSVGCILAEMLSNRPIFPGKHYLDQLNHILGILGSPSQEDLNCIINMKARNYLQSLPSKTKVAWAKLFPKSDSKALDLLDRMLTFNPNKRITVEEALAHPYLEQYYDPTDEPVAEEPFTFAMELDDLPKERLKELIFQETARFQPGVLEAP

CC(C)[C@H](CO)Nc1nc(Nc2cccc(Cl)c2)c2ncn(C(C)C)c2n1
residual activity [1]: 98%
residual activity [2]: 40%
residual activity [3]: 102%
residual activity [4]: 33%
residual activity [5]: 81%
residual activity [6]: 88%
residual activity [7]: 124%
residual activity [8]: 84%
residual activity [9]: 78%
residual activity [10]: 46%
residual activity [11]: 66%
residual activity [12]: 18%
residual activity [13]: 97%
residual activity [14]: 64%
residual activity [15]: 75%

Nc1nc(Nc2ccc(S(N)(=O)=O)cc2)nn1C(=O)c1c(F)cccc1F
residual activity [7]: 103%

COc1cc2ncnc(Nc3ccc(OCc4ccccc4)cc3)c2cc1OC
residual activity [1]: 93%
residual activity [2]: 88%
residual activity [3]: 103%
residual activity [4]: 99%
residual activity [5]: 124%
residual activity [6]: 105%
residual activity [7]: 101%
residual activity [8]: 115%
residual activity [9]: 104%
residual activity [10]: 94%
residual activity [16]: 115%
residual activity [17]: 84%
residual activity [11]: 79%
residual activity [12]: 77%
residual activity [18]: 87%
residual activity [19]: 71%
residual activity [13]: 90%
residual activity [14]: 87%
residual activity [15]: 102%
residual activity [20]: 85%

O=C1Nc2ccc(Cl)cc2/C1=C/c1cc(Cl)c(O)c(Cl)c1
residual activity [7]: 92%

CC(C)n1cnc2/c(=N/c3cccc(Cl)c3)nc(NCCO)[nH]c21
residual activity [7]: 116%

CCn1cnc2c(Nc3cccc(Cl)c3)nc(N[C@@H]3CCCC[C@@H]3N)nc21
residual activity [1]: 49%
residual activity [2]: 10%
residual activity [3]: 62%
residual activity [4]: 11%
residual activity [7]: 115%
residual activity [8]: 88%
residual activity [9]: 77%
residual activity [10]: 35%
residual activity [16]: 87%
residual activity [17]: 25%
residual activity [11]: 59%
residual activity [12]: 18%
residual activity [19]: 80%
residual activity [13]: 99%
residual activity [14]: 78%
residual activity [15]: 86%
residual activity [20]: 91%

COc1ccc(S(=O)(=O)N(CCO)c2ccccc2CN(C)C/C=C/c2ccc(Cl)cc2)cc1
residual activity [7]: 118%

N#CCCc1ccc2c(c1)-c1[nH]c3ccc([N+](=O)[O-])cc3c1CC(=O)N2
residual activity [7]: 100%

O=[N+]([O-])/C=C/c1ccc2c(c1)OCO2
residual activity [1]: 78%
residual activity [2]: 86%
residual activity [3]: 106%
residual activity [4]: 84%
residual activity [5]: 84%
residual activity [6]: 108%
residual activity [7]: 93%
residual activity [8]: 83%
residual activity [9]: 91%
residual activity [10]: 85%
residual activity [16]: 127%
residual activity [17]: 120%
residual activity [11]: 78%
residual activity [12]: 84%
residual activity [18]: 97%
residual activity [19]: 82%
residual activity [13]: 85%
residual activity [14]: 103%
residual activity [15]: 112%
residual activity [20]: 84%

Cc1nc2cc3nc(-c4cccs4)cnc3cc2n1C
residual activity [7]: 114%

CCN(CC)CCCCN1c2ccccc2Oc2ccc(Cl)cc21
residual activity [7]: 115%

COc1cccc(-c2cc(=O)c3ccccc3o2)c1N
residual activity [7]: 122%

Nc1ccc2ncnc(NCCc3ccc(Oc4ccccc4)cc3)c2c1
residual activity [7]: 117%

O=C1C(Cl)=C(N2C(=O)CCC2=O)C(=O)c2ccccc21
residual activity [7]: 101%

CC(=O)O/N=C1\C(=C2\C(=O)Nc3cc(Br)ccc32)Nc2ccccc21
residual activity [7]: 97%

O=C1Nc2ccccc2/C1=C1/Nc2ccccc2/C1=N\OCCC(O)CO (stereo not given)
residual activity [7]: 106%

O=C(CCCc1ccc(-c2ccccc2F)cc1)Nc1ccc(O)cc1
residual activity [7]: 100%

NC(=O)Nc1sc(-c2ccc(F)cc2)cc1C(N)=O
residual activity [7]: 98%

C[C@@H](N)[C@H]1CC[C@H](C(=O)Nc2ccncc2)CC1
residual activity [7]: 90%

Nc1n[nH]c2nnc(-c3c(-c4ccccc4)nn4ccccc34)cc12
residual activity [7]: 99%

O=C1Nc2ccc(Br)cc2/C1=C\c1cc2c([nH]1)CCCC2
residual activity [7]: 126%

O=C1c2ccccc2-[n+]2ccc3c([nH]c4ccccc43)c21
residual activity [7]: 115%

COc1ccc(OC)c2c(=S)c3ccccc3[nH]c12
residual activity [7]: 100%

Cc1cc(C)c(/C=C2\C(=O)Nc3ccccc32)[nH]1
residual activity [7]: 140%

Oc1ccc(-c2nc(-c3ccc(F)cc3)c(-c3ccncc3)[nH]2)cc1
residual activity [7]: 127%

Nc1ncnc2c1c(-c1ccc(Oc3ccccc3)cc1)cn2C1CCCC1
residual activity [7]: 114%

O=c1cc(N2CCOCC2)oc2c1ccc1ccccc12
residual activity [7]: 127%

CC#CC(=O)Nc1cc2c(Nc3ccc(F)c(Cl)c3)ncnc2cn1
residual activity [7]: 104%

CC(C)c1nn(-c2c(Cl)cccc2Cl)c2nc(Cc3ccc(OCCO)cc3)[nH]c(=O)c12
residual activity [7]: 101%

Nc1nccc(-c2c(-c3ccc(F)cc3)ncn2C2CCNCC2)n1
residual activity [7]: 123%

COc1cc2nccc(Oc3ccc(NC(=S)NC(=O)c4ccccc4C)cc3)c2cc1OC
residual activity [7]: 101%

COc1cc2ncnc(N3CCN(C(=O)Nc4ccc(Oc5ccccc5)cc4)CC3)c2cc1OC
residual activity [7]: 100%

Nc1n[nH]c2nc3ccccc3nc12
residual activity [7]: 99%

CO[C@H]1[C@@H](OC)C[C@H](C)[C@@H](OC)C2=CC(=O)C=C(NC(=O)/C(C)=C/C=C/[C@H](OC)[C@@H](OC(N)=O)/C(C)=C/[C@@H]1C)C2=O
residual activity [7]: 110%

CN(C)S(=O)(=O)c1ccc2c(c1)/C(=C/c1cc3c([nH]1)CCCC3)C(=O)N2
residual activity [7]: 94%

N#C/C(=C1/Nc2ccccc2S1)c1ccnc(NCCc2cccnc2)n1
residual activity [7]: 99%

COc1ccc(CNc2nc(N(CCO)CCO)nc3c2ncn3C(C)C)cc1
residual activity [7]: 110%

COc1ccc(C(=O)Nc2sc3c(c2C(N)=O)CCCC3)cc1OC
residual activity [7]: 71%

O=C1NC(=O)C(c2cn(CCCn3ccnc3)c3ccccc23)=C1Nc1ccccc1
residual activity [7]: 126%

COc1cc2c(cc1OC)-c1n[nH]c(Nc3cccc(F)c3)c1C2
residual activity [7]: 99%

O=C(O)c1ccc2c3c1cccc3c(=O)n1c3ccccc3nc21
residual activity [7]: 123%

Cn1cc(/C=C2\C(=O)Nc3ccc(S(N)(=O)=O)cc32)c2ccccc21
residual activity [7]: 117%

Cn1cnc2cc3c(Nc4cccc(Br)c4)ncnc3cc21
residual activity [7]: 107%

CCCCc1c(-c2ccc(OC)cc2)[nH]c2nccnc12
residual activity [7]: 130%

c1ccc(-c2cnc(Nc3ccc(OCCN4CCCC4)cc3)s2)cc1
residual activity [7]: 118%

Cc1ccc(S(=O)(=O)/C=C/C#N)cc1
residual activity [7]: 94%

O=C1c2ccccc2-c2nc3nnnn3nc21
residual activity [8]: 108%
residual activity [9]: 107%
residual activity [10]: 104%
residual activity [11]: 67%
residual activity [12]: 33%
residual activity [18]: 105%
residual activity [19]: 107%
residual activity [14]: 116%
residual activity [15]: 66%
residual activity [20]: 39%

CN[C@@H]1C[C@H]2O[C@@](C)([C@@H]1OC)n1c3ccccc3c3c4c(c5c6ccccc6n2c5c31)C(=O)NC4
residual activity [8]: 46%
